Reference: PubChem BioAssay AID492960 (National Center for Advancing Translational Sciences (NCATS), 2010)
Records with an inconclusive call do not appear. Where a call stands in place of a potency, no number is given. The source made the active and inactive calls. The call rests on the fitted dose curve; in most records, active means well fitted curve in the direction sought with a large enough effect; inconclusive means small, poorly fitted or top-dose-only effect, or effect the other way, or another doubt; inactive means no such curve, though single readings can be large or run the other way.

Test: Secondary Assay for lipid storage modulators: HepG2 cell LDSA assay for probe SAR
Conditions: HepG2 lipid droplet BODIPY, laser-scanning cytometry, 18-24 h; series mostly up to 46.1 µM
From the text: NIH Molecular Libraries Probe Production Centers Network [MLPCN] NIH Chemical Genomics Center [NCGC] MLPCN Grant: 1 R03 MH085686-01 Assay Submitter (PI): Beller, Mathias; Max-Planck-Institut fur Biophysikalische Chemie NCGC Assay Overview: Storing lipids as a reservoir for energy or the anabolism of elementary metabolites is a common feature of probably all cells and is conserved from bacteria to humans. The universal cellular lipid storage organelle is the so-called lipid storage droplet (LD). Although ubiquitous, LDs share a simple structure composed of a hydrophobic core that harbors the storage lipids, which is shielded by a droplet-specific phospholipid monolayer to which proteins are attached. The current model of LD biogenesis involves an incorporation of the lipid core into the membrane leaflets of the endoplasmic reticulum (ER) followed by a subsequent budding-like maturation of a LD, which ultimately pinches off. Once released, LD volume can increase by localized lipogenesis or fusion of existing droplet. Storage lipids are re-mobilized enzymatically by lipase activity. Lipase regulation in the adipocyte is heavily studied and involves multiple components including catecholamine signaling, the LD-associated proteins Perilipin and comparative gene identification (CGI-58) and at least two lipases named hormone sensitive lipase (HSL) and adipocyte triglyceride lipase (ATGL). LD regulation outside of the adipocyte is poorly understood and only few components are known. However, there is an urgent need to learn more about ectopic fat depots as mislocalized storage of lipids, for example in the liver or muscle, is an eminent health problem associated with insulin resistance or the metabolic syndrome.
NCGC Assay Protocol Summary: The assay was performed with HepG2 cells, using an oleic acid feeding protocol similar to the S3 assay. We dispensed 4 uL of cells to give 700 cells/well into Greiner bio-one 1,536-well plates (black walled, clear bottom). Triacsin C (Sigma-Aldrich T-4540), an inhibitor of long-chain fatty acyl CoA synthetase that blocks synthesis of triglycerides, was used as a positive control for lipid under-storage using a final concentration of 20 uM. The orexin antagonist, SB408124 - previously identified to stimulate lipid over-storage, was used as a positive control for lipid over-storage using a final concentration of 20 uM. A total of 23 nL of compound solution of different concentrations were transferred to the assay plates using a Kalypsys pin tool equipped with a 1,536-pin array containing 10-nL slotted pins (FP1S10, 0.457-mm diameter, 50.8 mm long; V&P Scientific). One microliter of oleic acid was added (400 uM final concentration), and the plate was lidded with stainless steel rubber gasket lined lids containing pinholes. After 18-24 h incubation at […] and 95% humidity, 4 uL of the dyes BODIPY 493/503 (Molecular Probes) and the Cell Tracker Red CMTPX dye (Molecular Probes) were added to the wells to stain lipid droplets and enumerate cell number, respectively. Fluorescence was detected by excitation of the fluorophores with a 488-nm laser on an Acumen Explorer (TTP Lab Tech). The total intensity in channel 2 (500-530 nm) reflected lipid droplet accumulation. Cells were detected using channel 3 (575-640 nm) with 5-um width and 100-um depth filters. The ratio of the number of objects in PMT channel 2 over the number of objects in PMT channel 3 was also calculated. […]

| SMILES | Potency |
| --- | --- |
| CCOc1ccc(CCNC(=O)c2ccc(C(=O)c3ccccc3)cc2)cc1OCC | inactive |
| CCOC(=O)C1CCN(C(=O)C2(NC(=O)Nc3ccccc3Cl)CCCC2)CC1 | inactive |
| CCOc1ccc(CCNC(=O)c2ccccc2)cc1OCC | inactive |
| CCC/C=C/C/C=C/C=C/C=N/NN=O | 396 nM (active) |
| CCOc1ccc(CCNC(=O)c2ccc(Oc3ccccc3)cc2)cc1OCC | inactive |
